Results as given in PubChem BioAssay AID1159580 (chemical genetic matrix, 2015).
The whole screen tested about 5,500 compounds, of which about 2,000 (36%) were called active. Not shown: some 18% with an inconclusive outcome. Rule as the data show it: active = normalized growth mostly below about 0.91 (no sharp cut-off); inconclusive = no clear call, values can overlap the other calls; inactive = mostly above about 0.92. The list shows a part of the results.

Assay: chemical genetic growth profiling, strain panel (AID 1159580);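 also: tested at 20 µM; growth read once vehicle control cultures reached saturation at 30 °C; 1 = growth at the plate median or of vehicle wells; lower values mean less growth of the strain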
Details: S. cerevisiae deletion strains, growth OD
[1] = locus YAR019C, strain CDC15, active compounds read low
[2] = locus YBL105C, strain PKC1, active compounds read low
[3] = locus YBR135W, strain CKS1, active compounds read low
[4] = locus YBR136W, strain MEC1, active compounds read low
[5] = locus YBR160W, strain CDC28, active compounds read low
[6] = locus YDL017W, strain CDC7, active compounds read low
[7] = locus YDL028C, strain MPS1, active compounds read low
[8] = locus YDL101C, strain DUN1, active compounds read low
[9] = locus YDL108W, strain KIN28, active compounds read low
[10] = locus YDL132W, strain cdc53, active compounds read low
[11] = locus YDL214C, strain PRR2, active compounds read low
[12] = locus YDR052C, strain DBF4, active compounds read low
[13] = locus YDR054C, strain cdc34, active compounds read low
[14] = locus YDR226W, strain ADK1, active compounds read low
[15] = locus YDR477W, strain SNF1, active compounds read low
[16] = locus YER123W, strain YCK3, active compounds read low
[17] = locus YER133W, strain GLC7, active compounds read low
[18] = locus YFL009W, strain cdc4, active compounds read low
[19] = locus YFL029C, strain CAK1, active compounds read low
[20] = locus YFR003C, strain YPI1, active compounds read low
[21] = locus YFR019W, strain FAB1, active compounds read low
[22] = locus YFR028C, strain CDC14, active compounds read low
[23] = locus YGR040W, strain KSS1, active compounds read low
[24] = locus YGR052W, strain FMP48, active compounds read low
[25] = locus YGR092W, strain DBF2, active compounds read low
[26] = locus YHR030C, strain SLT2, active compounds read low
[27] = locus YHR079C, strain IRE1, active compounds read low
[28] = locus YHR082C, strain KSP1, active compounds read low
[29] = locus YHR205W, strain SCH9, active compounds read low
[30] = locus YIL147C, strain SLN1, active compounds read low
[31] = locus YJL095W, strain BCK1, active compounds read low
[32] = locus YJL128C, strain PBS2, active compounds read low
[33] = locus YJL157C, strain FAR1, active compounds read low
[34] = locus YJR016C, strain ILV3, active compounds read low
[35] = locus YJR066W, strain TOR1 (second series), active compounds read low
[36] = locus YJR066W, strain TOR1, active compounds read low
[37] = locus YKL048C, strain ELM1, active compounds read low
[38] = locus YKL067W, strain YNK1, active compounds read low
[39] = locus YKL101W, strain HSL1, active compounds read low
[40] = locus YKL193C, strain SDS22, active compounds read low
[41] = locus YKL203C, strain TOR2, active compounds read low
[42] = locus YLR113W, strain HOG1, active compounds read low
[43] = locus YLR133W, strain CKI1, active compounds read low
[44] = locus YLR403W, strain SFP1, active compounds read low
[45] = locus YML070W, strain DAK1, active compounds read low
[46] = locus YMR001C, strain CDC5, active compounds read low
[47] = locus YMR205C, strain PFK2 (second series), active compounds read low
[48] = locus YMR277W, strain FCP1, active compounds read low
[49] = locus YNL006W, strain LST8, active compounds read low
[50] = locus YNL020C, strain ARK1, active compounds read low
[51] = locus YNL161W, strain CBK1, active compounds read low
[52] = locus YNL183C, strain NPR1, active compounds read low
[53] = locus YNL207W, strain RIO2, active compounds read low
[54] = locus YNL222W, strain SSU72, active compounds read low
[55] = locus YNL307C, strain MCK1 (second series), active compounds read low
[56] = locus YOL078W, strain AVO1, active compounds read low
[57] = locus YOL136C, strain PFK27, active compounds read low
[58] = locus YOR061W, strain CKA2, active compounds read low
[59] = locus YOR119C, strain RIO1, active compounds read low
[60] = locus YOR231W, strain MKK1, active compounds read low
[61] = locus YOR329C, strain SCD5, active compounds read low
[62] = locus YPL031C, strain PHO85, active compounds read low
[63] = locus YPL153C, strain RAD53, active compounds read low
[64] = locus YPL204W, strain HRR25, active compounds read low
[65] = locus YPL209C, strain IPL1, active compounds read low
[66] = locus YPL256C, strain CLN2, active compounds read low
[67] = locus YPR025C, strain CCL1, active compounds read low
[68] = locus YPR106W, strain ISR1, active compounds read low
[69] = locus YPR111W, strain DBF20, active compounds read low
[70] = strain NNK1, active compounds read low
[71] = strain TSCII, active compounds read low

Measured: normalized growth

CC(C)(C)CN/C(C#N)=C(/C#N)NCc1cccc(Cl)c1
inactive: [1] 0.993 | [2] 0.991 | [3] 0.98 | [4] 0.991 | [5] 0.991 | [6] 0.994 | [7] 0.993 | [8] 0.982 | [9] 0.997 | [10] 0.987 | [11] 0.991 | [12] 0.996 | [13] 0.991 | [14] 0.973 | [15] 0.988 | [16] 0.947 | [17] 0.988 | [18] 0.988 | [19] 0.992 | [20] 0.991 | [21] 0.99 | [22] 0.983 | [23] 0.966 | [24] 0.947 | [25] 0.871 | [26] 0.977 | [27] 0.995 | [28] 1.01 | [29] 0.896 | [30] 1 | [31] 0.883 | [32] 0.95 | [33] 0.982 | [34] 0.987 | [35] 0.97 | [36] 1 | [37] 0.986 | [38] 0.977 | [39] 0.954 | [40] 0.984 | [41] 1.04 | [42] 0.915 | [43] 0.974 | [44] 0.941 | [45] 0.965 | [46] 0.995 | [47] 0.973 | [48] 0.992 | [49] 0.978 | [50] 0.974 | [51] 0.984 | [52] 0.945 | [53] 0.98 | [54] 0.984 | [55] 0.877 | [56] 0.981 | [57] 0.955 | [58] 1 | [59] 1.04 | [60] 0.931 | [61] 0.99 | [62] 0.99 | [63] 0.988 | [64] 0.967 | [65] 0.982 | [66] 1.08 | [67] 0.986 | [68] 0.989 | [69] 0.964 | [70] 0.987 | [71] 0.985

CS(=NC(=O)c1cccc(Cl)c1)c1ccc(OC(=O)c2ccc(Cl)cc2)cc1 (stereo not given)
inactive: [1] 0.969 | [2] 0.966 | [3] 0.97 | [4] 0.966 | [5] 0.967 | [6] 0.968 | [7] 0.964 | [8] 0.972 | [9] 0.964 | [10] 0.958 | [11] 0.958 | [12] 0.954 | [13] 0.967 | [14] 0.966 | [15] 0.972 | [16] 0.924 | [17] 0.95 | [18] 0.966 | [19] 0.966 | [20] 0.968 | [21] 0.943 | [22] 0.966 | [23] 0.96 | [24] 0.98 | [25] 0.981 | [26] 1.08 | [27] 1.1 | [28] 1.06 | [29] 1 | [30] 0.958 | [31] 0.946 | [32] 0.944 | [33] 0.949 | [34] 0.969 | [35] 0.983 | [36] 1.05 | [37] 0.945 | [38] 0.949 | [39] 0.935 | [40] 0.964 | [41] 1.02 | [42] 0.876 | [43] 0.952 | [44] 1 | [45] 0.94 | [46] 0.964 | [47] 0.934 | [48] 0.968 | [49] 0.979 | [50] 0.949 | [51] 0.971 | [52] 1.01 | [53] 0.964 | [54] 0.97 | [55] 0.982 | [56] 0.959 | [57] 0.936 | [58] 0.926 | [59] 1.01 | [60] 0.909 | [61] 0.969 | [62] 0.941 | [63] 0.968 | [64] 0.952 | [65] 0.974 | [66] 1.06 | [67] 0.968 | [68] 0.974 | [69] 0.975 | [70] 0.972 | [71] 0.965

CCOc1ccc(/C=C(\C#N)c2cccc(Cl)c2)cc1
active: locus YDL134C, strain PPH21, active compounds read low 0.915 | locus YLR085C, strain ARP6, active compounds read low 0.723 | locus YMR307W, strain GAS1, active compounds read low 0.645
inactive: locus YAL013W, strain DEP1, active compounds read low 0.992 | locus YBR229C, strain ROT2, active compounds read low 0.995 | locus YCL061C, strain MRC1, active compounds read low 1.01 | [8] 1.01 | locus YDR150W, strain NUM1, active compounds read low 0.975 | locus YEL061C, strain CIN8, active compounds read low 0.955 | locus YGR078C, strain PAC10, active compounds read low 0.979 | [26] 0.694 | locus YHR087W, strain rtc3, active compounds read low 0.97 | locus YJL187C, strain SWE1, active compounds read low 1.01 | locus YJR043C, strain POL32, active compounds read low 1 | locus YJR075W, strain HOC1, active compounds read low 0.967 | locus YLR039C, strain RIC1, active compounds read low 0.892 | locus YLR058C, strain SHM2 (second series), active compounds read low 0.982 | locus YLR262C, strain YPT6, active compounds read low 0.952 | locus YML094W, strain GIM5, active compounds read low 0.927 | locus YMR219W, strain ESC1, active compounds read low 0.99 | locus YMR263W, strain SAP30, active compounds read low 0.987 | locus YNL153C, strain GIM3, active compounds read low 1.01 | locus YNL298W, strain CLA4 (second series), active compounds read low 0.936 | locus YNL322C, strain KRE1, active compounds read low 0.975 | locus YNR030W, strain Alg12, active compounds read low 0.928 | locus YPL055C, strain LGE1, active compounds read low 0.95 | locus YPL241C, strain CIN2, active compounds read low 0.933 | locus YPR135W, strain CTF4, active compounds read low 0.987
